Screens as filed in PubChem BioAssay.
pPAFAH inh: inhibitors of human plasma PAF acetylhydrolase (pPAFAH); AID 463082; Q13093; 1.5% of 330,000 active; recombinant pPAFAH, FP-rhodamine probe fluorescence polarization; inhibition, % at 3.39 µM;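 active = inhibition above the mean inhibition across the screen plus 3 SD, cut at about 25% in these data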;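 also: inhibitors block binding of the rhodamine activity-based probe so polarization drops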
Target sequence (Q13093 whole entry, looked up): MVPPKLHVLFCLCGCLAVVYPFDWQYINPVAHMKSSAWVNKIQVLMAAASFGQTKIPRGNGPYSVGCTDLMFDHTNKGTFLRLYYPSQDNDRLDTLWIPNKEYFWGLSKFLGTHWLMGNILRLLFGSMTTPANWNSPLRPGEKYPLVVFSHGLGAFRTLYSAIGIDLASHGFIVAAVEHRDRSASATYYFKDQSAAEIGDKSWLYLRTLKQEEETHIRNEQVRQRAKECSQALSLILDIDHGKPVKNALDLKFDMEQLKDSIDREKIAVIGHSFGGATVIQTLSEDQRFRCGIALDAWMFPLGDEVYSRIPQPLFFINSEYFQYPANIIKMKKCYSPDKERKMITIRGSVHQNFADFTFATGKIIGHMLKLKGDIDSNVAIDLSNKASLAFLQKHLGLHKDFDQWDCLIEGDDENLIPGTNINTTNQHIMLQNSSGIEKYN
PAFAH2 FP inh: inhibitors of human PAFAH2; AID 492956; 0.99% of 340,000 active; inhibition, % at 3.39 µM; recombinant PAFAH2, FP-rhodamine activity probe, fluorescence polarization; Q99487;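 active = inhibition above the mean over all tested compounds plus 3 SD, cut at about 30% in these data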;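 also: inhibitors block probe labeling of enzyme so polarization drops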
PAFAH1B3 FP inh: blocks human PAF acetylhydrolase 1B catalytic subunit 3. 0.28% of 340,000 active. Q15102. recombinant PAFAH1B3, FP-rhodamine probe, fluorescence polarization. AID 492972. inhibition, % at 3.39 µM;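 active = inhibition above the screen-wide average of all tested compounds plus 3 SD, cut at about 25% in these data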
PP5 primary: blocks human protein phosphatase 5 activity. P53041. purified PP5c, OMFP substrate fluorescence. inhibition, % at 6.7 µM. 0.18% of 320,000 active. AID 1987;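 active = inhibition above the campaign's mean inhibition across all tested compounds plus 3 SD, cut at about 9.5% in these data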
PAFAH1B2 inh: blocks human PAF acetylhydrolase 1b catalytic subunit 2; P68402; inhibition, % at 3.39 µM; recombinant PAFAH1B2, FP-rhodamine activity probe, fluorescence polarization; 1.2% of 340,000 active;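 active = inhibition above the mean of all tested compounds plus 3 SD, cut at about 24% in these data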
PP1 inh: counter-screen for PP5 inhibitors: inhibitors of human PP1-alpha. P62136. purified PP1alpha, OMFP fluorescence. inhibition, % at 6.7 µM. 0.9% of 320,000 active. AID 2235;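 active = inhibition above the mean inhibition of all tested compounds plus 3 SD, computed separately for each screening campaign, cut at about 15% in these data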
A number is an active result; i = inactive; nt = no result given. The list is not random: actives were taken first. Their share in the collection is about 3.4%.

SMILES | pPAFAH inh | PAFAH2 FP inh | PAFAH1B3 FP inh | PP5 primary | PAFAH1B2 inh | PP1 inh
O=C(CNS(=O)(=O)c1ccc(Br)s1)N1CCN(c2ncccn2)CC1 | nt | i | i | nt | 25 | nt
Cc1ccccc1S(=O)(=O)Cc1ccc(C(=O)NC(C)c2ccccc2)o1 (stereo not drawn) | i | i | i | i | i | i
O=C(c1cccc(S(=O)(=O)NCc2ccccc2)c1)N1CCN(Cc2ccccc2)CC1 | 27 | i | i | i | 68 | i
Cc1cc(NC(=O)NCc2ccccc2)c(=O)n(Cc2ccc(F)cc2)c1 | i | i | i | i | i | i
O=C(Nc1nnc(SCc2ccc(F)cc2)s1)C1Cc2ccccc2CN1C(=O)c1ccco1 (stereo not drawn) | i | i | i | i | i | i
CC12CCC(C/C1=N\N=C1\NC(=O)/C(=C\c3cccc(Br)c3)S1)C2(C)C (stereo not drawn) | 26.9 | i | i | i | i | i
CCC(=O)Nn1cnc2c(c1=O)C1(CCCCC1)Cc1ccccc1-2 | i | i | i | i | 33 | i
C=CCNC(=O)C1CCN(S(=O)(=O)c2ccc(Br)cc2)CC1 | i | i | i | i | 33 | i
Cc1ccc(NC(=O)CSc2nnc3c(n2)[nH]c2ccccc23)cc1 | i | i | i | i | i | i
O=C(NN1C(=O)/C(=C\c2cccnc2)SC1=S)C(c1ccccc1)c1ccccc1 | i | i | i | i | 29.4 | i
CCn1c(SCC(=O)Nc2ccccc2N2CCOCC2)nnc1-c1ccccc1O | i | i | i | i | i | i
CC(C)(C)OC(=O)N1CCC(NC(=O)c2nc[nH]c2C(=O)NCC(=O)OCc2ccccc2)CC1 | 33 | i | i | i | i | i
NNC(=O)c1ccc(CSc2n[nH]c(=O)[nH]c2=O)cc1 | i | i | i | i | i | 16
COC(=O)/C(=C\c1c[nH]c2ccccc12)NC(C)=O | i | i | i | i | i | 16
Oc1ccc(/C=N/N2CCN(C3c4ccccc4-c4ccccc43)CC2)cc1O | 33.2 | i | i | i | i | i
CC(C(=O)Nc1ccccc1Oc1ccccc1)c1ccccc1 (stereo not drawn) | i | i | i | i | i | i
COC(=O)CCCN1C(=O)NC(c2ccc(-c3ccccc3)cc2)C(C(=O)OCc2ccccc2)=C1C (stereo not drawn) | 27 | i | i | nt | i | nt
CC(C)OCCCNC(=O)c1ccc(CS(=O)(=O)Cc2ccccc2F)o1 | i | i | i | i | i | i
CC(C)(C)NC(=O)c1ccccc1NC(=O)c1ccc2c(c1)OCO2 | i | i | i | i | i | i
CN(C)S(=O)(=O)c1ccc(C(=O)NNc2nc(-c3ccccc3)c3cc(Br)ccc3n2)cc1 | 30.4 | i | i | i | i | i
COC1=C/C(=C/c2c(N)n3cc(C)sc3nc2=O)C=CC1=O | i | i | i | i | i | i
O=[N+]([O-])c1ccc(Cl)c(/C=N/n2c(C3CCCCC3)n[nH]c2=S)c1 | i | i | i | i | i | i
COc1cc(C2C(C#N)=C(N)Oc3c2ccc2ccccc32)ccc1OCC(=O)Nc1cccc(C)c1 (stereo not drawn) | 32.9 | i | i | i | i | i
Cc1ccc(C(=O)NCCCN2CCOCC2)c(Cl)c1 | i | i | i | i | i | i
COc1cccc(/C=N/NC(=S)NC2CC3CCC2C3)c1OC (stereo not drawn) | i | i | i | i | i | i
SMILES | pPAFAH inh | PAFAH2 FP inh | PAFAH1B3 FP inh | PP5 primary | PAFAH1B2 inh | PP1 inh
CCOc1ccc(NS(=O)(=O)c2ccc(C(=O)NCCCN3CCOCC3)cc2)cc1 | 31 | i | i | i | i | i
CCc1cccc(NC(=O)c2ccc(NS(=O)(=O)c3c(C)noc3C)cc2)c1 | 28.8 | i | i | i | i | i
CN=CC1=C(O)c2ccccc2C1=O | i | i | i | i | i | i
O=C(COC(=O)CC1CC2CCC1C2)NC(=O)NCc1ccco1 (stereo not drawn) | i | i | i | i | 25 | i
CC(=O)NCc1ccc(C(=O)COC(=O)COc2ccc(Cl)c(C)c2)s1 | 27 | i | i | nt | i | nt
CCCCCCSc1ccc([C@@H]2[C@H]3C(=O)N(CC)C(=O)[C@H]3[C@]3(C(=O)OC)CCCCN23)cc1OC | i | i | i | nt | i | nt
CN(C)C(CNC(=O)c1ccc(S(=O)(=O)Nc2ccccc2F)cc1)c1ccco1 (stereo not drawn) | i | i | i | i | i | i
O=C(Nc1cccc(Cl)c1)N1CCN2C(=O)c3ccccc3C12c1ccccc1 (stereo not drawn) | i | i | i | i | 25 | i
